# Test results reported in ChEMBL document CHEMBL4513216, “Probing the Open Global Health Chemical Diversity Library for Multistage-Active Starting Points for Next-Generation Antimalarials” (ACS Infect Dis, 2020).
# About 2,700 (4%) of roughly 68,000 compounds showed an effect of 50% or more. Shown is part of a subset that was picked to be rich in strong results.
# Tested on: Plasmodium berghei
# Test: Screen against P. berghei liver stage (PbLuc), transformed with Luciferase, at 2uM
# Assay type: functional, HepG2
# Conditions: tested at 2 uM
row,Compound,INHIBITION
1,CN(C)CCN1C[C@@H]2CN(S(=O)(=O)c3ccccc3)C[C@@H]2C1=O,19.16%
2,CC(=O)N1CCN(C(=O)c2cnc(OC(C)C)c(Cl)c2)CC1,55.36%
3,CC(=O)Nc1ccc(CN2CCc3[nH]cnc3C2c2nccn2C)cc1 (stereo unspecified),-42.54%
4,CN(C)C(=O)CCS(=O)(=O)Cc1cc(Cl)c2c(c1)OCO2,66.2%
5,COc1c(C2CCCN2C(=O)c2cnc[nH]2)c(C)nn1C (stereo unspecified),-7.41%
6,CNC(=O)CS(=O)(=O)C1CCN(S(=O)(=O)c2ccccc2Br)CC1,27.5%
7,CCN(CC)[C@@H]1CN(S(=O)(=O)c2cn(C)cn2)[C@@H]2CCCO[C@H]12,20.21%
8,CC(C)c1cc(C(=O)N2CCc3nc(C4CCCN4)ncc3C2)cs1 (stereo unspecified),67.83%
9,CCn1cc2c(n1)CN(Cc1ccncc1)CC2COCC1CC1 (stereo unspecified),14.94%
10,O=C(NCc1ccco1)N1CCC(n2ccc(C(F)(F)F)n2)CC1,-43.09%
11,Cc1nn(C)c(C)c1C1CCCN1Cc1cccc(C(N)=O)c1 (stereo unspecified),15.91%
12,COc1cccc(-n2cc(CN(C)C(=O)c3cnc(O)cn3)cn2)c1,-6.27%
13,COc1cccc(CN(Cc2ccco2)Cc2cnc(C)n2C)c1,-4.04%
14,CCOCCN1CCN(Cc2cccc(C(=O)N(C)C)c2)CC1,10.62%
15,O=C(CC1COCCN1)N1CCC(N2CCc3ccccc3C2)CC1 (stereo unspecified),-3.38%
16,CCCNC(=O)CN1CCOC(c2ccc(Br)cc2)C1 (stereo unspecified),15.82%
17,CCCn1nccc1C(=O)N1CCN(C2CCc3ccccc3C2)CC1 (stereo unspecified),57.85%
18,O=C(c1ccc(=O)[nH]c1)N1CCC(Oc2cccc(C(F)(F)F)c2)CC1,57.75%
19,Cc1csc2c(N3CCNC(C(=O)Nc4ccc(F)cc4)C3)ncnc12 (stereo unspecified),-17.67%
20,CC1CN(Cc2noc(C3CC3)n2)CCN1Cc1noc(C2CC2)n1 (stereo unspecified),33.82%
21,O=C(Cc1cccs1)NCC1(O)CCSCC1,52.85%
22,Cc1ccc(C(C)NC(=O)Nc2ccccc2CN2CCOCC2)o1 (stereo unspecified),-10.54%

row,Compound,INHIBITION
1,CC(C)Oc1ncccc1CNC(=O)c1ccco1,26.11%
2,CCC(NC1CSCCSC1)c1ccc(S(C)(=O)=O)cc1 (stereo unspecified),9.51%
3,Cc1ccccc1C(CC(=O)NCc1n[nH]c(N)n1)c1ccccc1 (stereo unspecified),28.1%
4,COc1ccccc1S(=O)(=O)N1CCC(Oc2cccnn2)CC1,33.61%
5,NC(=O)CC1CCCN(c2cncc(OCc3ccccc3)n2)C1 (stereo unspecified),31.78%
6,CNc1oc(-c2cc(S(=O)(=O)N3CCCC3)c(C)o2)nc1C#N,-49.59%
7,Cc1noc(C)c1S(=O)(=O)NC(=O)COc1ccc(C(C)C)cc1,19.71%
8,CN(CC(C)(CO)CO)C(=O)Nc1cc(F)cc(Cl)c1,-4.57%
9,COc1ncccc1NC(=O)N1CCCC1c1cc(C)no1 (stereo unspecified),29.19%
10,CS(=O)(=O)c1ccc(CC(=O)N2CCN3CCNC(=O)C3C2)cc1 (stereo unspecified),83.83%
11,Cc1cc(C)n(C2CN(Cc3noc(C4CC4)n3)C2)n1,-14.28%
12,COCCn1ccc(=O)c(OCC(=O)Nc2ccc(OC)c(Cl)c2)c1C,30.58%
13,O=C(c1csnn1)N1CCc2[nH]nc(COc3cccc(Cl)c3)c2C1,47.89%
14,COc1cccc(OCC2CCCN(C(=O)Cc3cccc(O)c3)C2)c1 (stereo unspecified),79.21%
15,CC(C)N1CCO[C@H]2CN(C(=O)Cc3cccs3)C[C@H]21,9.87%
16,O=C(Cc1ccncc1)N(CCO)CCSc1ccc(Cl)cc1,47.2%
17,NCC1CCCCN1C(=O)Cc1cccc(Cl)c1 (stereo unspecified),-22.89%
18,COC(=O)c1sccc1S(=O)(=O)N1CCC(Oc2cccnn2)CC1,23.42%
19,O=C(CC1CC1)N1Cc2nccn2CC(COc2cccnc2)C1 (stereo unspecified),23.97%
20,O=S(=O)(N1CCC(n2cccc2)CC1)N1CCCC1c1ccco1 (stereo unspecified),50.59%
21,CCn1ncc2c1CCCC2NCc1ccc(OC)c(F)c1 (stereo unspecified),57.81%
22,Cn1cc(C(=O)N2CCOc3ccccc32)ccc1=O,-31.6%

row,Compound,INHIBITION
1,COc1ccc2c(C)c(C(=O)N3CCC(NC(C)=O)C3)oc2c1 (stereo unspecified),-41.96%
2,CCn1ccnc1CN1CCN(CC(O)CN2CCOCC2)CC1 (stereo unspecified),38.68%
3,CC(C)(C)n1cc(C(=O)N2CCN(Cc3cccnc3)CC2)cn1,-3.57%
4,NCCn1nc(C2CCN(Cc3ccccc3)C2)c2nccnc21 (stereo unspecified),8.26%
5,Cc1ccc(CN2CCC3(CC2)CCN(Cc2ccoc2)CC3)cc1,14.93%
6,Cc1[nH]ncc1C(=O)N1CCCC(c2ccn[nH]2)C1 (stereo unspecified),-1.46%
7,Cc1cc(N2CCN(c3ccc(=O)[nH]n3)CC2)nc(-c2ccncc2)n1,-2.96%
8,Cc1cc(C)c(CNC(=O)NCc2nnc3n2CCCC3)c(=O)[nH]1,-47.98%
9,O=C(NCC1CC1)C1CN(C(=O)c2ccco2)CC12CCOCC2 (stereo unspecified),14.39%
10,Cc1ccc(OCCNC(=O)C(C)n2cncn2)cc1 (stereo unspecified),42.11%
11,CC(C)N(CC(N)=O)CC(=O)NCCc1c(F)cccc1F,37.18%
12,CCC(c1nc(CC(C)C)nn1-c1ccccn1)n1cccn1 (stereo unspecified),-72.12%
13,N#CC1(NC(=O)CNCCn2cccn2)CCCCC1,-45.11%
14,Cc1cncc(Oc2ccc(CN)cc2)n1,32.31%
15,FC(F)C(F)(F)COCc1ncnn1-c1ccc2c(c1)OCO2,57.34%
16,CCN1CC[C@@]2(C(=O)N3CCOCC3)CCN(C(=O)NC)CC[C@@H]12,19.42%
17,c1cnc(-c2noc(C3CN(Cc4ccsc4)C3)n2)cn1,5.39%
18,CC(C)(CN1CCC(Cc2ccc(C(=O)O)cc2)C1)N1CCOCC1 (stereo unspecified),52.01%
19,CC(CS(C)(=O)=O)N(C(=O)Nc1ccc(F)cc1F)C1CC1 (stereo unspecified),-3.43%
20,CSc1nccc(NCc2cc3n(n2)CCCN(C(=O)C2CCC2)C3)n1,-36.65%
21,O=C1CC(c2ccncc2)c2c(sc3c2CCCC3)N1 (stereo unspecified),-5.89%
22,CCc1n[nH]c(C2CN(C(=O)c3nc(C)ncc3Cl)CCO2)n1 (stereo unspecified),63.95%
